# Experiment: HepG2 liver cancer cell viability effects, profiling panel, resazurin fluorescence, 24 h, PK04 Diversity Set (AID 1172); further: test concentration not given here
# Conditions: higher = more signal
row,Compound,z-score
1,CCCC=C(CCC)[C@@H](NC(=O)c1ccc(-c2ccccc2)cc1)c1ccc(C(=O)OC)cc1,0.664
2,COC(=O)[C@@]1(Cc2ccccc2)[C@H]2c3cc(C(=O)N4CCCC4)n(Cc4ccccn4)c3C[C@H]2CN1C(=O)c1ccccc1,-1.17
3,O=C(CS)NCCCCCNC(=O)[C@@H]1C[C@@H]2C(=O)N[C@@H](Cc3ccccc3)C(=O)N2[C@@H]1c1ccc(O)cc1,-0.204
4,CC(C)C[C@@H]1NC(=O)[C@H]2C[C@@H](C(=O)NCCCCCCN(C)C)[C@@H](c3cccc(OCCO)c3)N2C1=O,-0.233
5,COCCCNC(=O)[C@@]1(CCS(=O)(=O)c2ccccc2)N=C(c2ccc(OCCCO)cc2)O[C@H]1c1ccccc1,1.62
6,Cc1ccc(S[C@]2(C(=O)NCC(F)(F)F)CC(=O)N(Cc3ccccc3Cl)[C@@H]2c2ccc(CO)cc2I)cc1,0.305
7,O=C1O[C@@H](c2ccccc2)[C@@H](c2ccccc2)N2[C@@H](c3ccc(OCCO)cc3)[C@]3(C(=O)Nc4ccc(C#CCCO)cc43)[C@@H](C(=O)N3CCCCCCC3)[C@H]12,0.0125
8,CCOC(=O)C1=CCC(c2cc3ccccc3[nH]2)NC1 (stereo unspecified),-0.309
9,O=C1NC(=O)C2C1C=CC(C(O)Cc1ccccc1)N2Nc1ccccn1 (stereo unspecified),-0.507
10,C#C[C@@H]1Oc2ccccc2S(=O)(=O)N2CCC[C@H]12,-0.768
11,COc1ccc([Si](C)(C)[C@H]2[C@H](CCO)O[C@@]3(C(=O)N(Cc4cccc(NC(=O)[C@H](C)O)c4)c4ccccc43)[C@@H]2C)cc1,-5.76
12,C=CCOC(=O)[C@H]1[C@@H]2C(=O)O[C@@H](c3ccccc3)[C@@H](c3ccccc3)N2[C@@H](c2ccc(OCCOC(=O)[C@H]3C[C@H]4C(=O)N5CCC[C@H]5C(=O)N4[C@H]3c3cccc(OCCO)c3)cc2)[C@]12C(=O)Nc1ccc(I)cc12,0.187
13,C=C(/C(=C/C[C@@H](OC(=O)c1ccncc1)c1ccc(OCCO)cc1)c1cnc2ccccc2c1)C(C)C,0.384
14,O=C1C[C@]2(c3ccc([N+](=O)[O-])cc3)C(=O)N(CCN3CCOCC3)c3cc(CO)ccc3[C@H]2N1CC12CC3CC(CC(C3)C1)C2,-0.0113
15,CC(C)C[C@@H]1NC(=O)[C@H]2C[C@@H](C(=O)O)[C@@H](c3ccc(O)cc3)N2C1=O,0.374
16,COCCOC(=O)N1C(=O)[C@@]2(c3cc(C#Cc4ccc(OC)cc4)ccc31)[C@H](c1ccc(O)cc1)N1[C@H](c3ccccc3)[C@H](c3ccccc3)OC(=O)[C@H]1[C@@H]2C(N)=O,-0.422
17,CC(C)NC(=O)[C@@]1(C)c2ccccc2C(=O)N(Cc2cc(F)cc(C(F)(F)F)c2)[C@H]1c1ccc(CO)cc1,-0.0499
18,COCCOC(=O)N1C(=O)[C@@]2(c3ccccc31)[C@H](C(N)=O)[C@H]1C(=O)O[C@H](c3ccccc3)[C@H](c3ccccc3)N1[C@@H]2c1ccccc1OCCO,-1.23

row,Compound,z-score
1,CN1C(=O)C2C=CC(C(O)c3ccc(I)cc3)N(NC(=O)OC(C)(C)C)C2C1=O (stereo unspecified),-1.11
2,C=CCC(OC(C)=O)[C@@H]1[C@@H](N(Cc2cc3ccccc3o2)C(=O)Cc2ccc(F)cc2)c2cc(OCCCO)ccc2N1C(=O)Cc1ccc(OC)cc1 (stereo partly specified),0.217
3,CN1C(=O)C2C=CC(C(O)C(c3ccccc3)c3ccccc3)N(NC(=O)OC(C)(C)C)C2C1=O (stereo unspecified),-0.889
4,COCCCNC(=O)[C@]1(CCC(=O)OC(C)(C)C)N=C(c2ccc(OCCCO)cc2)O[C@@H]1c1ccccc1N=[N+]=[N-],1.18
5,O=C1O[C@@H](c2ccccc2)[C@@H](c2ccccc2)N2[C@@H](c3ccccc3OCCO)[C@]3(C(=O)Nc4ccc(C#CCCO)cc43)[C@@H](C(=O)O)[C@H]12,-0.307
6,CN1C(=O)C2C(C1=O)C1C=C(CCCO)C2C(c2ccc(CN3CCCC3)cc2)N1C (stereo unspecified),-1.03
7,COC(=O)[C@@]1(Cc2ccc(F)cc2)[C@@H]2C(=CC(=O)[C@H]2CC(=O)C(=O)N(C)C)CN1C(=O)c1ccccc1,-1.46
8,[N-]=[N+]=NCc1ccccc1C[C@]1(C(=O)NCc2ccccc2)N=C(c2ccc(OCCCO)cc2)O[C@H]1c1ccccc1N=[N+]=[N-],-0.269
9,C=C(COC)/C(=C/C[C@H](OC(=O)c1ccncc1)c1ccc(CO)o1)c1cc(C(=O)OC)ccc1OC,-0.0086
10,CS(=O)(=O)CCOC(=O)C1=CC(CCCO)=CC(c2cccs2)N(Cc2cccc(OC(F)(F)F)c2)C=C1C(=O)OCCS(C)(=O)=O (stereo unspecified),-0.746
11,CCCNC(=O)[C@@H]1c2ccccc2C(=O)N(Cc2ccccc2Cl)[C@H]1c1ccc(CO)cc1,1.44
12,CCc1cccc(NC(=O)O[C@H]2[C@H](OC(=O)Nc3ccc4c(c3)OCO4)[C@@H](OC(=O)Nc3ccc4c(c3)OCO4)[C@@H](OC)O[C@@H]2CO)c1,1
13,COC(=O)[C@@]1(Cc2ccc(OC)cc2)[C@H]2c3cc(C(=O)N4CCCC4)n(Cc4cc(F)c(F)c(F)c4)c3C[C@H]2CN1C(=O)c1ccccc1,0.0559
14,CN(C)C(=O)[C@@]1(Cc2ccccc2)N=C(c2ccc(OCCCO)cc2)O[C@H]1c1ccccc1CN=[N+]=[N-],-0.412
15,COc1ccc([Si](C)(C)[C@@H]2[C@@H](CCO)O[C@]3(C(=O)N(Cc4ccc(NC(C)=O)cc4)c4ccccc43)[C@H]2C)cc1,-2.52
16,O=C1O[C@@H](c2ccccc2)[C@@H](c2ccccc2)N2[C@@H](c3ccc(O)cc3)[C@]3(C(=O)Nc4ccccc43)[C@@H](C(=O)O)[C@H]12,-0.253
17,O=C1c2ccccc2[C@@]2(Cc3ccccc3N(C3CC3)C2=O)[C@H](c2ccc(CO)cc2)N1Cc1ccccc1C(F)(F)F,-0.506
18,O[C@@H](Cc1ccccc1)[C@H]1C2C=CCCC(c3ccccc3)=C2CN1Cc1cccc(Cl)c1 (stereo partly specified),0.689

# Source: PubChem BioAssay
